# Laboratory results taken from ChEMBL document CHEMBL3988442, “University of Dundee, Small-Polar-MMV Screening Library” (2021).
# Hit rate of the full screen: of about 48,000 compounds, about 13,000 (27%) showed an effect of 50% or more. The list shows a part of the results.
# System: Wolbachia pipientis
# Test: Anti-Wolbachia Cell-Based Screen
# Format: functional
# Parameters: scale not given: in the data most compounds retested in dose-response had high values
# Conditions: 5 µM
row,Compound,Percent Effect
1,CNC(=O)[C@@H]1C[C@@H](N)CN1Cc1cc2cc(C)cc(C)c2[nH]c1=O,3.33%
2,CCOc1ccc(NC(=O)N2CCOC(C(N)=O)C2)cc1Cl (stereo not drawn),142.8%
3,CC(C)n1nc2c(cc1=O)CN(Cc1ccc(-n3cccn3)cc1)CC2,0.8403%
4,Cc1ccc(Sc2ccc(CN3CCC4(CC3)NCCNC4=O)o2)cc1,-3.78%
5,COCCCNc1c(-c2ccc(C)cc2)c(=O)c1=O,103%
6,NC(=O)c1ccc(S(=O)(=O)NCCc2ccccn2)cc1,-9.373%
7,CO[C@H]1CN(C(=O)c2cccnc2)[C@@H]2CCCO[C@H]12.O=C(O)C(F)(F)F,121%
8,Cc1ccc(CCC(=O)N2CCCC(n3cncn3)C2)c(C)c1 (stereo not drawn),-8.257%
9,COCCC(=O)N1CCCC1c1nc(C)c2c(n1)N(C)C(=O)CC2 (stereo not drawn),147.7%
10,CCOCC(=O)N1CCCn2c(nnc2Cn2cccc2)C1,93.36%
11,O=C(Nc1nc(-c2ccccc2)ns1)N1CCC(F)CC1,-10.12%
12,CSc1ccccc1C(=O)N1CCN(C)C2(CCC(=O)N(C)CC2)C1 (stereo not drawn),119%
13,CC1CCCN(C(=O)Cn2cc(I)cn2)C1 (stereo not drawn),2.299%
14,O=C(CCn1cccn1)NCCOc1ccc2c(c1)OCO2,104.8%
15,CS(=O)(=O)NCc1cc(=O)n2c(n1)CN(CC1CC1)CCC2.O=C(O)C(F)(F)F,110.4%
16,CCc1nnsc1C(=O)N1CCCN(Cc2cnn(C)c2)CC1,1.125%
17,CS(=O)(=O)N1CCCN(CCCSCc2ccccc2)CC1,0.2965%
18,CC(C)CN1CCOC[C@H](Oc2ccc(S(C)(=O)=O)cc2)C1,2.76%
19,O=C(O)c1ccccc1C1CCN(C2Cc3ccccc3C2)C1 (stereo not drawn),0.3893%
20,NC(=O)c1cnn2c1NCC(CNCCCOc1ccccc1F)C2 (stereo not drawn),-5.67%

row,Compound,Percent Effect
1,Cn1nc(COCC2CC2)c2c1CN(C(=O)c1ccno1)CC2.O=C(O)C(F)(F)F,-4.068%
2,Cc1noc(C)c1-c1nc(C2CCCN(C(=O)CCN)C2)ccc1CO (stereo not drawn),106.6%
3,Cl.N[C@@H](Cc1ccccc1)c1nnc(S(=O)(=O)Cc2ccc(Cl)cc2)o1,72.38%
4,Cc1nc2ccc(-n3ncnc3[C@@H]3CCCN3S(C)(=O)=O)cc2s1,-0.8415%
5,CN(Cc1cccc(F)c1)C1CCN(CCc2ccccn2)CC1,5.619%
6,COCCN1CCCC(O)(CN2CCN(c3cc(C)ccn3)CC2)C1=O (stereo not drawn),-13.95%
7,Cc1cnn(CC2CCCN2Cc2nnc(Cc3ccccc3)o2)c1 (stereo not drawn),6.561%
8,Cc1ccc2c(c1)c(CNC(=O)C1CCCN(CC(N)=O)C1)nn2C (stereo not drawn),-18.62%
9,CN1CCOC(CN(C(=O)COc2ccccc2)c2nccs2)C1 (stereo not drawn),132.7%
10,CN(C)Cc1noc2c1CN(Cc1ccsc1)CC2.O=C(O)C(F)(F)F.O=C(O)C(F)(F)F,-7.7%
11,Cc1cnc(C(=O)Nc2cc(F)ccc2OCC2CCCO2)cn1 (stereo not drawn),-2.263%
12,CCCn1ncc(C(=O)NC2CCN(C3CCOCC3)CC2)c1C,-3.665%
13,CCNC(=O)CCC(=O)NC(Cc1ccccc1)c1sccc1C (stereo not drawn),-7.516%
14,CC(C)NC(=O)Cn1cc(-c2ccccc2)cn1,1.398%
15,COc1ccccc1N1CCN(C(=O)CSC(C)C)C(C)C1 (stereo not drawn),-5.211%
16,O=C1NCC(C(=O)Nc2ncc(Cc3ccc(F)cc3)s2)N1 (stereo not drawn),110.5%
17,CCn1cc(NC(=O)c2cccc(CN3C[C@@H](C)O[C@@H](C)C3)c2)nn1,90.95%
18,O=C(CN1CCCNC1=O)N(Cc1ccccc1)CC(F)F,-9.06%
19,Cc1noc(C)c1CN1CC2(CCCCN2c2cncnc2)CC1=O (stereo not drawn),1.289%
20,COCCC1(CO)CCCN(Cc2ccc(F)c(C)c2)C1 (stereo not drawn),-0.7036%

row,Compound,Percent Effect
1,Cc1nonc1C1CCCN1C(=O)CCc1cc2n(n1)CCCNC2 (stereo not drawn),9.259%
2,O=S(=O)(NCC1(O)CCOCC1)c1c(F)cccc1F,-2.026%
3,COc1cc(F)ccc1-c1cnc(N)cn1,4.903%
4,Cc1nc(C)n(Cc2cccc(NC(=O)NC(C)(CO)C3CC3)c2)n1 (stereo not drawn),-1.537%
5,CCOc1ccc(Cl)c(C(=O)NC(C)C(N)=O)n1 (stereo not drawn),-12.05%
6,CCn1ccnc1CN1CCN(C(C)C(=O)N2CCCC2)CC1 (stereo not drawn),111.2%
7,CCC(SC)C(=O)N1CCC(n2cccn2)CC1 (stereo not drawn),-7.031%
8,COCCC(=O)N1CCN(CC(C)C)c2nc(C)ccc2C1.O=C(O)C(F)(F)F,6.482%
9,CC(=O)N1CC[C@@H]2O[C@@H](COCc3csc(C)n3)CC[C@@H]21,-30.94%
10,CN1CCC2(CC1)CN(C)C(=O)C[C@@H]2C(F)(F)F,-12.83%
11,CC(C)Oc1ccccc1C(=O)NCCc1nncn1C,-7.55%
12,Cc1n[nH]cc1CNCC1(c2ccc3c(c2)OCO3)CCOCC1.Cl,4.447%
13,COc1cc(C)ccc1OCCC(=O)N1CCCC1Cn1cccn1 (stereo not drawn),6.133%
14,Cc1cccn2c(CNC(C)CCn3cccn3)cnc12 (stereo not drawn),-12.69%
15,CCN(Cc1ccc(Cl)s1)S(=O)(=O)CCOC,-12.02%
16,CNC(=O)CCC(=O)N1CCOC(c2ccc3cc(OC)ccc3c2)C1 (stereo not drawn),9.004%
17,CCNC(=O)c1nc2c(s1)CCCN2S(C)(=O)=O,-29.83%
18,CCCS(=O)(=O)N1CCN(Cc2ccco2)CC1.O=C(O)C(=O)O,120.3%
